Sampled rows, rich in hits. Any-hit rate of the full collection: about 8%.
HT1080 IDH1KD tx: toxicity to HT-1080 IDH1 knockdown cells (counter line); HT-1080 IDH1 knockdown viability, ATP luminescence, 48 h; Potency, µM (series often up to 46.1 µM), usual class: cytotoxic; hit rate 2% among 360,000; AID 686971
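Assay cells: HT-1080 with IDH1 knockdown, 750 per well, RPMI/5% FBS. Exposure: 48 h at 37 °C following 2 h pre-incubation. Read: CellTiter-Glo luminescence; fitted concentration-response, curve class assigned.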
SW480 rereplic: DNA re-replication induction in SW480 cells; AID 624297; hit rate 1.8% among 340,000; Potency, µM (series often up to 46.1 µM), usual class: activators; SW480 DNA re-replication, Hoechst DNA content imaging, 48 h; note: nearly all actives have a fitted effect of over 55% in size
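Per well, 250 cells were exposed to pinned compound for 48 hr. Nuclear DNA was visualised with Hoechst (40 min, 37 C) and total object intensity recorded by fluorescence scanning.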
HT1080-NT tox: kills 2HG-producing HT-1080-NT fibrosarcoma cells; HT-1080-NT fibrosarcoma viability, CellTiter-Glo ATP luminescence, 48 h; Potency, µM (titrated, usually from 46.1 µM), most hits filed as cytotoxic; hit rate 1.6% among 360,000; AID 686970;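 note: NT is the 2HG producing partner of a matched IDH1 knockdown line; nearly all actives have a fitted effect of over 55% in size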
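Viability of the 2HG-overproducing fibrosarcoma line after 48 hours of compound exposure at 37 degrees C was determined by luminescence with CellTiter-Glo, and concentration-effect curves were then fitted and categorized.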
MCF10A rereplic: induces DNA re-replication in MCF 10a normal breast cells; AID 624296; hit rate 2.9% among 350,000; Potency, µM (top dose mostly 46.1 µM), hits mostly activators; MCF 10A DNA re-replication, Hoechst nuclear intensity, 48 h; note: nearly all actives have a fitted effect of over 50% in size
KB-3-1 cytotox: KB-3-1 parental cell cytotoxicity; KB-3-1 viability, CellTiter-Glo ATP luminescence, 72 h; Potency, µM (doses to about 46.1 µM), most hits filed as cytotoxic; hit rate 1.4% among 400,000; note: nearly all actives have a fitted effect of over 60% in size
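Viability of parental KB-3-1 cells, measured by CellTiter-Glo luminescence, followed a 72 h incubation at 37 °C with pinned compounds in phenol-red-free DMEM containing 10% FBS.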
KB-V1 MDR tox: KB-V1 MDR subline cytotoxicity; KB-V1 MDR cells viability, CellTiter-Glo, 72 h; hit rate 3.4% among 400,000; Potency, µM (doses to about 46.1 µM), usual class: cytotoxic; note: nearly all actives have a fitted effect of over 60% in size
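Potencies derive from concentration-effect curves fitted to normalized luminescence (CellTiter-Glo) of KB-V1 cells treated for 72 h at 37 degrees C in phenol-red-free DMEM containing 10% FBS.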
A number is an active result; . = inactive; ? = inconclusive; / = no result shown; [ ] = another dose, or the depositor's remark. Calls come from the whole dose curve; as a rule, active = well fitted curve in the direction sought with a large enough effect; inconclusive = small, poorly fitted or top-dose-only effect, or another doubt; inactive = no such curve, though single readings can be large; an effect the other way counts as inactive or inconclusive.

SMILES	HT1080 IDH1KD tx	SW480 rereplic	HT1080-NT tox	MCF10A rereplic	KB-3-1 cytotox	KB-V1 MDR tox
COc1cccc(-c2cc(=O)c3cc(NC(=O)c4ccccc4)ccc3[nH]2)c1	3.7µM	2.9µM	3.7µM	5.8µM	1.6µM	.
CCc1ccc(-c2nc(CSCC(=O)NCCCN3CCCC3=O)c(C)o2)cc1	.	.	.	.	.	16.4µM
COc1ccc(CCn2c(N)c(C(=O)NCc3ccco3)c3nc4ccccc4nc32)cc1	?	?	?	?	7.3µM	6.5µM
Cc1cc(C)n2cc(CSc3nncn3C)nc2n1	.	.	.	?	.	.
Cc1c(C(=O)N2CCCCCC2)c(S(=O)(=O)Nc2cccc(C#N)c2)c(C)n1C	/	/	/	/	.	.
NS(=O)(=O)c1ccc(N2N=C(c3ccccc3)CC2c2cccc(Br)c2)cc1 (stereo not given)	.	23µM	.	5.2µM	.	?
O=c1nccc(NCc2ccco2)[nH]1	.	.	.	.[0.0737 µM]	?	.
COc1cccc(C(c2c(NC(=O)c3ccccc3)sc(C)c2C)N2CCN(C)CC2)c1 (stereo not given)	.	.	.	.	?	21µM
COc1ccccc1/C=C/c1cnccn1	/	/	/	/	?	.
O=[N+]([O-])c1ccc(C2=NN(CCO)C(=Nc3ccc(OC(F)(F)F)cc3)SC2)cc1	14.6µM	?	?	.	.	.
CC1=NN(C(=O)c2c(Br)cnn2C)C(O)(C(F)(F)F)C1 (stereo not given)	.	.	.	.	.	.
COCc1c(C#N)c(NCCc2ccc(F)cc2)nc(C)c1[N+](=O)[O-]	.	.	.	?	?	5.17µM
Cc1cccc(NC(=O)CSc2nc(C)c(CC(=O)c3ccc(Br)cc3)c(C)c2C#N)c1C	?	.	.	1µM	?	?
COc1cc(CNC(=O)c2ccccc2NC(=O)C2=C(C)OCCS2)cc(OC)c1OC	.	.	.	.	.	.
CCc1ccc(NC(=O)Nc2ccon2)cc1	.	.	.	.	.	.
O=c1c(N2CCN(c3ccccc3)CC2)csc2ccc(Cl)cc12	/	/	/	/	.	.
COc1ccc(NC(=O)CSc2nc3ccccc3c(=O)n2CCCN2CCC(C)CC2)c(OC)c1	.	.	.	.	.	.
CCOc1ccc(NC(=O)c2ccc(F)c(S(=O)(=O)N3CCN(c4ccccn4)CC3)c2)cc1	?	.	.	.	.	2.3µM
CCCCC(=O)Nc1cccc(NC(=O)c2ccccc2Br)c1	.	.	.	.	.	5.2µM
O=C(NCc1ccco1)C1CCN(C(=O)c2cc3sccc3n2Cc2ccc(Cl)cc2)CC1	/	?	/	20.6µM	?	?
CCC(=O)Nc1ccc(NC(=O)c2ccc3c(c2)OCO3)cc1	.	.	.	.	.	.
Cc1ccc(NC(=O)CN(C)S(=O)(=O)c2cccc3cccnc23)cc1C	.	.	.	.	.	.
Nc1c(C(=O)NC2CCCC2)c2nc3ccccc3nc2n1/N=C/c1cccnc1	.	?	.	4.1µM	.	?
C[C@]12C=CC(=O)C=C1CCC1C2CC[C@@]2(C)C1CCC21OCCO1 (stereo not given in full)	.	.	.	?	.	.
O=C(CN1CCN(C(=O)c2ccco2)CC1)Nc1cc(S(=O)(=O)N2CCCC2)ccc1Cl	.	/	.	/	.	?
SMILES	HT1080 IDH1KD tx	SW480 rereplic	HT1080-NT tox	MCF10A rereplic	KB-3-1 cytotox	KB-V1 MDR tox
Cc1cc(O)cc2c1O[C@](C)(CCC(=O)O)CC2	.	/	.	/	/	/
CCCCCCCCn1c2c(c(=N)c3ccccc31)CCC2	9.2µM	.	23µM	?	3.3µM	.
O=C1NC(=S)SC1=Cc1ccccc1Cl	.	.	?	6.51µM	?	.
COCCCn1c(=N)c(C(N)=S)cc2c(=O)n3cccc(C)c3nc21	.	16µM	.	?	.	.
CC(C)n1cnc2cc(NC(=O)c3ccco3)ccc21	.	.	.	.	.	.
Cc1cccc(C(=O)NC(=S)NNC(=O)c2ccc(Cl)cc2)c1	8.2µM	.	?	?	?	?
N#C/C(=C/c1cn(-c2ccccc2)nc1-c1cccc(OCc2ccc(F)cc2)c1)C(=O)NCCCn1ccnc1	?	?	16.4µM	10.3µM	?	16.4µM
Cc1[nH]c2ccccc2c1C(c1ccccn1)N1CCCC1 (stereo not given)	.	.	.	.	.	.
